Assay results as given in ChEMBL document CHEMBL3988442, “University of Dundee, Small-Polar-MMV Screening Library” (2021).
The campaign covered roughly 38,000 compounds. About 1,200 (3.2%) showed an effect of 50% or more. The median lay at about -58%. This is one part of a sample in which strong results are shown more often than they occur.

tested on: Plasmodium falciparum; assay: Calibr Malaria Delayed Death Assay SOP; assay type: functional, organism-based; design: scale not given: in the data most compounds retested in dose-response had high values; conditions: concentration 4.99e-06 (unit not given; other assays of the set use mol/L)

Row | Structure (SMILES) | Percent Effect [%]
1 | CC(C)C(C)NC(=O)CNc1cc2c(cc1Cl)NC(=O)CO2 (stereo not drawn) | -65.88
2 | Cc1ccc(C(CNCc2ccncc2)N2CCOCC2)s1 (stereo not drawn) | -46.8
3 | CC(C)[C@@H]1CN(CCCOc2ccc(F)cc2)C[C@H]1NS(C)(=O)=O | 53.48
4 | CSc1ccc(C(=O)N2CC(=O)N(CC3CC3)CC(O)C2)cc1 (stereo not drawn) | -80.98
5 | N#Cc1cccc(CNCCC(=O)N2CCc3sccc3C2)c1 | 18.53
6 | Clc1cc(NCc2nccs2)nc2[nH]ccc12 | -79.81
7 | Cc1nn(Cn2ccc(C(=O)N3CCOCC3)n2)c(C)c1Cl | -94.44
8 | COCCN1Cc2ccccc2C2(CCN(C(=O)c3ccno3)CC2)C1 | -21.64
9 | COCC1CC2(CCN(CC3CC3)CC2)CN1Cc1csc(C)n1.O=C(O)C(F)(F)F.O=C(O)C(F)(F)F (stereo not drawn) | 52
10 | Cc1ccc(C(=O)N(C)Cc2csc(C)n2)c(=O)[nH]1 | -148.4
11 | COc1c(CNC2CCCOc3ccccc32)c(C)nn1C (stereo not drawn) | -45.12
12 | O=C(c1ccc(=O)[nH]c1)N1C[C@@H]2CC[C@H](C1)N(Cc1ccccc1)C2 | -23.45
13 | O=C(O)C(F)(F)F.c1ccc(C[C@H]2CN(Cc3nccs3)CC[C@@H]2OCC2CC2)cc1 | 38.1
14 | Cc1nsc(N2CCCN(c3nc(C4CC4)ns3)CC2)n1 | -111.5
15 | Cn1c(C2CC2)nc2c1CCN(CCOc1ccccc1C#N)C2 | -3.674
16 | Cn1cc(CN2CCCC(CCc3ccc(F)cc3F)C2)cn1 (stereo not drawn) | 88.72
17 | Cc1ccc(C(=O)O)cc1CNC(=O)CN1CC[C@](C)(O)C(C)(C)C1 | -2.954
18 | CCc1nc(CN2CCCN(Cc3noc(C4CC4)n3)CC2)cs1 | -72.76
19 | Cn1nc(CN2CCCCC2)c2c1CN(C(=O)c1ccccc1)C2 | -57.34
20 | CC(NC(=O)c1cccs1)(C(N)=O)c1cccc(C(F)(F)F)c1 (stereo not drawn) | -110.1
21 | CCc1nc(CN2CCCC2C(=O)NC2CC2)cs1 (stereo not drawn) | -16.64
22 | Cc1ncoc1C(=O)N1CCOC(CC2CCCCC2)C1 (stereo not drawn) | -117.2
23 | Cn1ccnc1CN1CCN(CC(=O)NCc2ccccc2F)CC1 | -19.05
24 | Cc1cccc(CN2CCOCC3(CCN(C4CCOCC4)C3)C2)c1.O=C(O)C(F)(F)F.O=C(O)C(F)(F)F (stereo not drawn) | 78
25 | O=C1CC2(CCN(Cc3ccsc3)C2)CN1c1ccc2c(c1)OCO2 (stereo not drawn) | -25.08
26 | Cc1cnc(N2CCN(C)CC2)nc1-c1ccnn1C | -103.6
27 | CCc1cc(NCCCOC2CCCC2)ncn1 | -19.37
28 | CCOc1ccc2ccccc2c1CNCC1CCS(=O)(=O)C1.Cl (stereo not drawn) | 73.94
